Assay results from ChEMBL document CHEMBL3988442, “University of Dundee, Small-Polar-MMV Screening Library” (2021).
For part of these data: Potency and affinity values are given separately.

Key:
Parameters in all cases: scale not given: direction of the effect not stated beside the values
[1] = biological target: Protein translocase subunit SecA (Escherichia coli (strain K12)) (UniProt P10408); experiment: Assay to Identify E. coli SecA ATPase Inhibitors; assay type: functional; settings: 30 µM
[2] = biological target: T1, Ubiquitin-activating enzyme e1, putative (Leishmania donovani (strain BPK282A1)) (UniProt E9BSI1); experiment: Leishmania donovani Ubiquitin Activating Enzyme (LdE1); assay type: functional; settings: 30 µM
T1 sequence (whole entry): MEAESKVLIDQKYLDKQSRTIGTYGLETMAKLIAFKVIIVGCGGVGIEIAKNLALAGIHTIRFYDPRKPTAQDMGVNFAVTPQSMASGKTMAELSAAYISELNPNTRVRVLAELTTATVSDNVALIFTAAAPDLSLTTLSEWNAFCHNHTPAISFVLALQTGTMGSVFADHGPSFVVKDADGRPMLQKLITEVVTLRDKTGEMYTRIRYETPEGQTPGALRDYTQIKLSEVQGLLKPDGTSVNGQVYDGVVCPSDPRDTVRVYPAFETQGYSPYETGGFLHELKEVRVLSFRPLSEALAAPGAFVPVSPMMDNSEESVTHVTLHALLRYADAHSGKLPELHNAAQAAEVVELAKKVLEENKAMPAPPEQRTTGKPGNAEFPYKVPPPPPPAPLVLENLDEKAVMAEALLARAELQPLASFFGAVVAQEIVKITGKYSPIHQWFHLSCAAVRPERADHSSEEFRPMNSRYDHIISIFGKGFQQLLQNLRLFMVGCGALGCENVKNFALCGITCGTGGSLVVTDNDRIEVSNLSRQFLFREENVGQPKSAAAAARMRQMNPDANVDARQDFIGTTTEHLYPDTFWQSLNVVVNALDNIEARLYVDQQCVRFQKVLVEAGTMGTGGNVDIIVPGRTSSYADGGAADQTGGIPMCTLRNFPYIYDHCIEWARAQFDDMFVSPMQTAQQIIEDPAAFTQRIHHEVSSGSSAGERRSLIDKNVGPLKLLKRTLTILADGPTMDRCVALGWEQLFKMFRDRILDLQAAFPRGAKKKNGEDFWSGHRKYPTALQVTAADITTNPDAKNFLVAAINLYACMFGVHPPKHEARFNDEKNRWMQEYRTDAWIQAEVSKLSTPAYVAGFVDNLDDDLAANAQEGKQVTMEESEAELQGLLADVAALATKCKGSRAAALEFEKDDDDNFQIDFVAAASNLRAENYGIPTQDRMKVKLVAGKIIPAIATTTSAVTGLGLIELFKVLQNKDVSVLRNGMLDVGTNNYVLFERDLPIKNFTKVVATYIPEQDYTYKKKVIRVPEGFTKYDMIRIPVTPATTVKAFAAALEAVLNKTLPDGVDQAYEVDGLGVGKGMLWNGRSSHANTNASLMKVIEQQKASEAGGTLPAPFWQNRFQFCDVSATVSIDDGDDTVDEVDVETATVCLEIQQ

[3] = biological target: AMP-activated protein kinase, AMPK (Homo sapiens) (UniProt P54646+O43741+P54619+Q9UGJ0+Q9Y478+Q13131+Q9UGI9); experiment: AMP-dependent Kinase enzyme assay. An in vitro enzyme assay that detects ADP turnover that is directly proportional to AMPK activity. This uses naive AMPK that is activated during the assay with MK-8722; assay type: functional; settings: 30 µM
[4] = biological target: Sialic acid-binding Ig-like lectin 9 (Homo sapiens) (UniProt Q9Y336); experiment: Hs-Siglec9 ALPHAscreen SOP 20170721; settings: 10 µM
[5] = test system: Trypanosoma cruzi; experiment: Trypanosoma cruzi phosphomannomutase and mannose-1-phosphate guanylyltransferase assay; assay type: functional; settings: 10 µM
[6] = biological target: T2, Arginase-2, mitochondrial (Homo sapiens) (UniProt P78540); experiment: in vitro enzyme assay to detect the production of urea directly proportional to the activity of Arginase II; assay type: functional; further: in the data most compounds retested in dose-response had high values
T2 sequence (whole entry): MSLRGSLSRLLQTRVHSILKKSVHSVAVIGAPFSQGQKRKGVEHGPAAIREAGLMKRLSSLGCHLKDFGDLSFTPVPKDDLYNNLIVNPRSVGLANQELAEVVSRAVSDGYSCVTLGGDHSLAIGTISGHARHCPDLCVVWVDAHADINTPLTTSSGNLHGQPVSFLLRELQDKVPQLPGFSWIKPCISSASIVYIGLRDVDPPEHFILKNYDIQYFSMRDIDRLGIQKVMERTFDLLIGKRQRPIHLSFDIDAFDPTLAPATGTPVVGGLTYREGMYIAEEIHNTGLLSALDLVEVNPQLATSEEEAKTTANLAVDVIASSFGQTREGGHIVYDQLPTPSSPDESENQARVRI

[7] = biological target: T3, Proteasome subunit beta (Trypanosoma cruzi) (UniProt O96673); experiment: Trypanosoma cruzi proteasome chymotrypsin-like activity (TcProtChymo) assay.; further: in the data most compounds retested in dose-response had high values; assay type: functional; settings: 9.37 µM
T3 sequence (whole entry): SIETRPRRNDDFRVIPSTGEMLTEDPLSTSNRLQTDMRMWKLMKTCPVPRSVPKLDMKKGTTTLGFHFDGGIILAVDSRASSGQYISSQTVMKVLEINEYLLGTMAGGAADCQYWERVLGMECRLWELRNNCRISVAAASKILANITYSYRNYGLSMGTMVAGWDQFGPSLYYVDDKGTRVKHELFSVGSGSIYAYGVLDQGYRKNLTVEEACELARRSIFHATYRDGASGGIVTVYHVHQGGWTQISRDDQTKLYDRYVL

[8] = species on record: Homo sapiens; experiment: To identify inhibition of the IFN signalling (Jak-Stat) pathway via expression of an eGFP reporter gene under the control of an IFN-stimulated response element (ISRE) containing MxA promoter.; assay type: functional; settings: 30 µM
[9] = biological target: T4, Tyrosyl-tRNA synthetase, putative (Trypanosoma cruzi (strain CL Brener)) (UniProt Q4DSP6); experiment: Trypanosoma cruzi tyrosyl tRNA synthetase (TcYRS) _High Tyrosine SOP; assay type: functional; settings: 30 µM; further: in the data most compounds retested in dose-response had high values
T4 sequence (whole entry): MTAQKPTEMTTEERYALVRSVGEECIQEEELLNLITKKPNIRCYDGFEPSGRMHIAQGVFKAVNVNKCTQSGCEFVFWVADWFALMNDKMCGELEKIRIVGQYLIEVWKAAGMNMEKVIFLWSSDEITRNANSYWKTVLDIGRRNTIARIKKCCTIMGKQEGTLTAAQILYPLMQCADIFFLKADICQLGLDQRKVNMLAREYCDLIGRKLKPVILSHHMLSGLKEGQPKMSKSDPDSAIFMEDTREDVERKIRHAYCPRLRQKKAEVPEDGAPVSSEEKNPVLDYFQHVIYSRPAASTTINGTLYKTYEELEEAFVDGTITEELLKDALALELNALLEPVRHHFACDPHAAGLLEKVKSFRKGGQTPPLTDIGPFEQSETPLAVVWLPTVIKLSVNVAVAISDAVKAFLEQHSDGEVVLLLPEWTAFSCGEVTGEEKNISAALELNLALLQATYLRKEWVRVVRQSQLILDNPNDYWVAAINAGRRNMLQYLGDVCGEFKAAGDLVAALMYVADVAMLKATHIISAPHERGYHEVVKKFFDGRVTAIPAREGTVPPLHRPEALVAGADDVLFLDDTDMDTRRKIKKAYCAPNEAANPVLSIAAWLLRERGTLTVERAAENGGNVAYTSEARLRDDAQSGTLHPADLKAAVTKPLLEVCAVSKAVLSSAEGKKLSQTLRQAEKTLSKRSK

[10] = biological target: T4, Tyrosyl-tRNA synthetase, putative (Trypanosoma cruzi (strain CL Brener)); experiment: Trypanosoma cruzi tyrosyl tRNA synthetase (TcYRS) SOP; assay type: functional; settings: 30 µM
[11] = biological target: Chromo domain-containing protein 1 (Saccharomyces cerevisiae (strain ATCC 204508 / S288c) (Baker's yeast)) (UniProt P32657); experiment: ScCHD-1 Enzyme Inhibition Assay; assay type: functional; settings: 30 µM; further: in the data most compounds retested in dose-response had high values
Sequence of Chromo domain-containing protein 1 (Saccharomyces cerevisiae (strain ATCC 204508 / S288c) (Baker's yeast)) (P32657 whole entry, the tested form may be a part): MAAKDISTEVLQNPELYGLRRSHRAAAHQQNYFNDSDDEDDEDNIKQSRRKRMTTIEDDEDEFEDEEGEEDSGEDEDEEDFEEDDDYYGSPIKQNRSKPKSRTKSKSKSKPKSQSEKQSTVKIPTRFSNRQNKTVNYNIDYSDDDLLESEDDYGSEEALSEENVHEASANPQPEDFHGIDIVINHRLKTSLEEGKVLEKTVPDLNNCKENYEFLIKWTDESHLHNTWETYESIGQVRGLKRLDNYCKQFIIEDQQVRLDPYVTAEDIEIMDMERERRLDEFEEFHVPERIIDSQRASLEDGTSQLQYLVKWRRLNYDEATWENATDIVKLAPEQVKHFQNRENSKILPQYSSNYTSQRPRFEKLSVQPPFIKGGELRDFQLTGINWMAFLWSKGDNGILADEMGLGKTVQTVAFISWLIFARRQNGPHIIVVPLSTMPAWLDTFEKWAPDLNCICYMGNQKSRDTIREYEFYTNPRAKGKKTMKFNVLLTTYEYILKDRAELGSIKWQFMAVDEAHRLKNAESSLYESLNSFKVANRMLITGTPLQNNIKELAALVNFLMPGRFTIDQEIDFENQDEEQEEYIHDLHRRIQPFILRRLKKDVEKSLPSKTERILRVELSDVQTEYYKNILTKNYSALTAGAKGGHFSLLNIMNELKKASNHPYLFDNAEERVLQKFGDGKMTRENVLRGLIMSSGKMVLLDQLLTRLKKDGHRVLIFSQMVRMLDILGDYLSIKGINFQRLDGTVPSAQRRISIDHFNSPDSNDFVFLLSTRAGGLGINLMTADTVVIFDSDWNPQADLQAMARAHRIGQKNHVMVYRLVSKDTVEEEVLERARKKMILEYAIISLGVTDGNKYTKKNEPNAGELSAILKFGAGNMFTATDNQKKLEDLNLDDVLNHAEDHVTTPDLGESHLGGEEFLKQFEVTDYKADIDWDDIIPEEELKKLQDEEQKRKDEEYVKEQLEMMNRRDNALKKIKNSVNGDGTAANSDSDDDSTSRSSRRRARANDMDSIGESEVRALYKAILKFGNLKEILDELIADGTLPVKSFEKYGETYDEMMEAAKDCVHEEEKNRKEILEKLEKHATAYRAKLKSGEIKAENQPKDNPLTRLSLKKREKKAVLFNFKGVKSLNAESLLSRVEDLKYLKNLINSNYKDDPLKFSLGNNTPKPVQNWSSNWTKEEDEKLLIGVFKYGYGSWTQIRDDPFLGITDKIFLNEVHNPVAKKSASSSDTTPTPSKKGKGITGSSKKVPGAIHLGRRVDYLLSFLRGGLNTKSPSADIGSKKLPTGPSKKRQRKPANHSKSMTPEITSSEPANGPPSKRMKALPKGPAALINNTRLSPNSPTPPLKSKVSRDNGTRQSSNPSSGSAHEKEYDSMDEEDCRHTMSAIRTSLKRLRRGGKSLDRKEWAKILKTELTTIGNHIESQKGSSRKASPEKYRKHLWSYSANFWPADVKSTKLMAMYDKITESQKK

Sequence of Protein translocase subunit SecA (Escherichia coli (strain K12)) (P10408 whole entry): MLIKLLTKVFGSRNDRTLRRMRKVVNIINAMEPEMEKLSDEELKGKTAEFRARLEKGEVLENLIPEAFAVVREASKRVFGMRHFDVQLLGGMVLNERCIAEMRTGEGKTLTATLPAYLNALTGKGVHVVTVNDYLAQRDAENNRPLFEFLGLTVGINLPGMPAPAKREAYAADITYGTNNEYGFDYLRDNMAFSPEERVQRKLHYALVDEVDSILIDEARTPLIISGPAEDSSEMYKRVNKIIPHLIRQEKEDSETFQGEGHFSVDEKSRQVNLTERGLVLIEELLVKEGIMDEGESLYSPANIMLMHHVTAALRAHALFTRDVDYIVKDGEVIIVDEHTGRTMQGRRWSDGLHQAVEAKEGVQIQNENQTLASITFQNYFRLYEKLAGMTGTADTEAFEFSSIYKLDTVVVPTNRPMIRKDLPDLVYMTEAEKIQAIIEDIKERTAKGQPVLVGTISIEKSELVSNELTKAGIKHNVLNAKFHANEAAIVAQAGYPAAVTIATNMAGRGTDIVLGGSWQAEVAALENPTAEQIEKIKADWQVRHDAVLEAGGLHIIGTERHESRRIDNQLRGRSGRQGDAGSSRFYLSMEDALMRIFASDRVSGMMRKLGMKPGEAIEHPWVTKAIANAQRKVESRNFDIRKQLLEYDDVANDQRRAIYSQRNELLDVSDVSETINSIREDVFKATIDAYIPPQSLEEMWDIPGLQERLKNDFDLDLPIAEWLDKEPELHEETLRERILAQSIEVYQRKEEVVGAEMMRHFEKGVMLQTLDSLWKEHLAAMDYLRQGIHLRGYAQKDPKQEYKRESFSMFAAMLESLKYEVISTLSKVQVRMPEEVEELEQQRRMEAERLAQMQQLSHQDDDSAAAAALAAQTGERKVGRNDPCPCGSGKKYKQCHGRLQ
Sequence of Sialic acid-binding Ig-like lectin 9 (Homo sapiens) (Q9Y336 whole entry): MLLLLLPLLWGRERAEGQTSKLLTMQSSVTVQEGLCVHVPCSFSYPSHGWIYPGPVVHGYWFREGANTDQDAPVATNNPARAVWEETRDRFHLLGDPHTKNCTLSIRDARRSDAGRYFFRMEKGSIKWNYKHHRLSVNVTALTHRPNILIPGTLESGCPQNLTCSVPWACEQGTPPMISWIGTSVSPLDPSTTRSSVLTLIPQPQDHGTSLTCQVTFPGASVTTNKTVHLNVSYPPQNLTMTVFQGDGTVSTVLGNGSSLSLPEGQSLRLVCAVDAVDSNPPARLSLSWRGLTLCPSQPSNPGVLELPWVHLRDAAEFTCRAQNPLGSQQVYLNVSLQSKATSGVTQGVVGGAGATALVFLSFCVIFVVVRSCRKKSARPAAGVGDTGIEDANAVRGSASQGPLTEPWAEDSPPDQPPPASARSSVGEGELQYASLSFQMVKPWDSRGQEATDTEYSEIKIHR

SMILES | Percent Effect [1] | Percent Effect [2] | Percent Effect [3] | Percent Effect [4] | Percent Effect [5] | Percent Effect ([6]; 30 µM) | Percent Effect ([6]; 33.3 µM) | Percent Effect [7] | Percent Effect [8] | Percent Effect [9] | Percent Effect [10] | Percent Effect [11]
Cc1cc(C(=O)N2C[C@@H](C(=O)O)[C@H](c3ccccc3C)C2)c(C)o1 | -6.29% | 2.7% | 4.96% | -6.42% | -7.92% | 4.87% | -2.23% | 11.2% | 18.7% | 1.07% | 3.7% | -4.1%
O=C(Cc1ccccn1)N1CCC2(CC1)CC(Oc1ccccn1)CO2 (stereo not given) | -3.31% | 10.7% | 4.11% | 0.184% | -1.18% | 2.7% | -5.36% | 12.2% | 12.5% | 7.45% | 16.7% | -7.71%
COc1ccc(-c2nc(CN3CC(n4nc(C)cc4C)C3)no2)cc1 | -4.78% | -5.2% | 0.251% | -0.396% | -6.79% | 2.7% | 17.9% | 14.5% | 15.2% | 2.15% | 1.24% | 1.8%
O=c1[nH]c2c(c(=O)n1C1CCCCC1)CCC2Nc1ccccc1 (stereo not given) | -1.62% | -4% | -24.6% | -0.297% | 0.393% | -11.3% | 1.58% | 9.8% | 11.8% | -1.06% | 0% | 0.309%
COc1ccccc1Oc1ncccc1CNC(=O)[C@@H](C)NC(C)=O | -1.21% | -4.17% | -4.59% | -7.34% | -3.98% | 4.87% | 2.21% | -0.526% | 2.14% | 2.1% | -2.56% | 2.74%
